Compound activity: PubChem, several laboratories
Shown are actives, neighbours in structure and some others; about 2.3% of the full set was active somewhere.
LMP1 NFkB inh: inhibitors of Epstein-Barr LMP1-induced NF-kappaB reporter; LMP1-induced NF-kappaB luciferase reporter cells, luminescence; 350,000 tested, 0.69% active; inhibition, % at 12.5 µM; in the data active = inhibition above about 41%;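 note: 0% = neutral control wells and 100% = reference inhibitor control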
Jurkat NFkB inh: lowers PMA/ionomycin-induced NF-kB signal in Jurkat cells | PMA/ionomycin-induced NF-kB luciferase reporter, luminescence | inhibition, % at 4 µM | 330,000 tested, 0.53% active; in the data active = inhibition above about 50%
Gli-Sufu block: blocks Gli-Sufu signaling in a luciferase reporter; AID 588413; inhibition, % at 5 µM; 340,000 tested, 0.74% active; Sufu-KO-LIGHT fibroblasts, Gli luciferase reporter luminescence;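 active = inhibition above about 55%, limit read from the data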;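 note: 0% = DMSO-treated cells and 100% = wells with medium but no cells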
MITF TRPM1 inh: MITF TRPM1 promoter inhibition in SK-MEL-5 cells; SK-MEL-5 TRPM1 promoter luciferase, 24 h; inhibition, % at 12.5 µM; 330,000 tested, 0.83% active; AID 488899;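 active = mean inhibition across replicates of 60% or more, whatever share of single replicates reaches that level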
Shn3 inh set2: inhibitors of Schnurri-3 3'UTR reporter in osteoblasts; Clone20 osteoblast Shn3 3'UTR firefly luciferase, 24 h; inhibition, % at 12.5 µM; 360,000 tested, 0.52% active;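 active = mean inhibition of at least 75% with every replicate also reaching 75%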;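 note: 0% = median of neutral control wells and 100% = pilot-screen positive control compound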
697 NFkB inh: lowers PMA/ionomycin-induced NF-kB signal in 697 B cells; AID 435022; inhibition, % at 4 µM; 330,000 tested, 0.33% active; 697 B-cell NF-kB luciferase reporter, 16 h; in the data active = inhibition above about 35%
* = called active by the depositor; / = no result given; ! = not active in a repeat.

SMILES	LMP1 NFkB inh	Jurkat NFkB inh	Gli-Sufu block	MITF TRPM1 inh	Shn3 inh set2	697 NFkB inh
COc1ccccc1OCCN1CSC(=S)N(C)C1	14	5	42	69*	-28	2
Cc1ccc(Nc2nc(-c3cccs3)cs2)nc1	35	-149	-130	18	1	-235
Cc1cc2nnc(SCC(=O)NCc3cccs3)n2c2ccccc12	11	46	0	19	17	-22
COC(=O)c1cc2c(n1S(=O)(=O)c1ccc(C)cc1)C(=O)C(=O)c1[nH]cc(C(=O)OCc3ccccc3)c1-2	88*	/	87*	108*	92*	/
COc1cc(C2CC(=O)Oc3c(C(CCN4CCOCC4)c4ccc(N(C)C)cc4)c(OC)cc(OC)c32)cc(OC)c1OC (configuration not stated)	-1	13	8	7	9	29
O=C(CN(Cc1ccccc1)C(=O)CNS(=O)(=O)c1ccccc1)NCc1ccco1	2	9	-11	-3	16	-1
CC(=O)N1CCc2c(sc(NC(=O)c3ccc([N+](=O)[O-])o3)c2C#N)C1	-16	/	10	95*	13	/
OC(CNCCC1C=Nc2ccccc21)Cn1c2ccc(Cl)cc2c2cc(Cl)ccc21 (configuration not stated)	-54	/	-2	91*	93*	/
CCNS(=O)(=O)c1ccc(NC(=O)c2ccccc2OCC)cc1	9	-7	-2	16	7	-7
CC(C)c1nc(SCC(=O)Nc2cccc(C(F)(F)F)c2)c2c(=O)n(C)c(=O)n(C)c2n1	16	3	16	/	86*	-30
Cc1ccc(NC(=O)c2nnn(-c3ccc4c(c3)OCCO4)c2N)cc1	-19	-109	-35	-100	27	-132
NC(=S)NN=Cc1nccc2c(C(F)(F)F)cccc12	62*	/	/	/	81	/
CCc1nnc(NC(=O)CSc2nnc(-c3c[nH]c4ccccc34)n2CC)s1	-11	-8	5	-8	-8	4
Cc1ccc(NC(=S)N/N=C/c2ccc([N+](=O)[O-])s2)cc1	38	-19	-2	70*	66	-74
CC(=O)Nc1cccc(C(=O)/C=C/c2ccc(F)cc2)c1	0	-7	-20	-7	-2	15
Cc1cccc(Nc2nc(Cl)ncc2F)c1C	53*	-12	-16	-10	-6	10
C=CCNc1nc2c(c(=O)n(C)c(=O)n2C)n1CC	-3	14	2	/	-5	9
COc1ccc(N2C(N)=NC(N)=NC23CCCC3)cc1	-12	-3	-1	5	14	6
COc1ccc2[nH]c(C)c(CCN(Cc3cccs3)C(=S)Nc3ccccc3)c2c1	-10	-2	13	8	60	-4
O=C(NC(=S)N1CCCCC1)c1csc([N+](=O)[O-])c1	0	2	5	-5	-2	-12
Cc1cccc(NC(=O)c2cc(-c3cc(C)ccc3O)n[nH]2)c1	-51	-82	-47	-73	-93	-120
NCCCS(=O)(=O)O	54*!	-6	-16	-2	-19	2
CC[n+]1c(/C=C/c2ccc(OC(C)=O)c(OC)c2)ccc2ccccc21	2	-84	-23	-84	-123	-32
N=C1S/C(=C\c2ccccc2)C(=O)N1c1ccc(F)cc1	67*	5	-4	-11	-25	1
O=C(Oc1ccc(Cl)c2cccnc12)c1cccc([N+](=O)[O-])c1	-5	4	-6	19	55	-3
SMILES	LMP1 NFkB inh	Jurkat NFkB inh	Gli-Sufu block	MITF TRPM1 inh	Shn3 inh set2	697 NFkB inh
CCCCCCCCCC[n+]1cccc2c3ccccc3ccc21	30	/	89*	101*	84	/
CCCCCCCC[n+]1cccc2c3ccccc3ccc21	33	47	90*	86*	80	18
CC(C)(C)OC(=O)NCCCCCc1cn([C@@H](CO)C(=O)NCCCCCCCCCCC(=O)N2CCN(C(=O)OC(C)(C)C)CC2)nn1	15	29	60*	58	34	-38
COc1ccc(C(=O)/C=C/C(=O)N(Cc2ccccc2OC)C(C(=O)NC2CCCCC2)c2ccncc2)c(O)c1 (configuration not stated)	9	9	7	-3	15	20
O=C1C(=O)c2c(ccc3ccccc23)-c2ccccc21	59*	/	-8	98*	96*	/
Cc1ccccc1N(C(=O)c1snc(C(N)=O)c1N)C(C(=O)NC1CCCCC1)c1ccc(O)cc1 (configuration not stated)	41*	-7	8	-5	31	-3
